Source: PubChem BioAssay AID1159580 (chemical genetic matrix, 2015)
Where “and” joins values, the source holds several entries; their conditions need not be identical. Equal entries are not always repeated. The whole screen tested about 5,500 compounds, of which about 2,000 (36%) were called active. Inconclusive results (about 18%) are left out. Cut-off read from the data, not from the text of the source: active = normalized growth mostly below about 0.91 (no sharp cut-off); inconclusive = no clear call, values can overlap the other calls; inactive = mostly above about 0.92. The list shows a part of the results.

Test: chemical genetic growth profiling, strain panel (AID 1159580);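 note: tested at 20 µM; growth read once vehicle control cultures reached saturation at 30 °C; 1 = growth at the plate median or of vehicle wells; lower values mean less growth of the strain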
Details: S. cerevisiae deletion strains, growth OD

Measured: normalized growth

Nc1ncn([C@@H]2O[C@H](CO)[C@@H](O)[C@H]2O)c(=O)n1
inactive: locus YAL021C, strain ccr4, active compounds read low 1.01 | locus YAL026C, strain drs2, active compounds read low 0.998 | locus YAL030W, strain snc1, active compounds read low 0.996 | locus YBL061C, strain skt5, active compounds read low 0.987 | locus YBR009C, strain hhf1, active compounds read low 0.992 | locus YBR021W, strain FUR4, active compounds read low 0.999 | locus YBR023C, strain chs3, active compounds read low 1 | locus YBR171W, strain sec66, active compounds read low 0.962 | locus YBR229C, strain ROT2, active compounds read low 1.01 | locus YBR231C, strain swc5, active compounds read low 0.973 | locus YBR279W, strain paf1, active compounds read low 0.995 | locus YCL011C, strain gbp2, active compounds read low 1.01 | locus YCL016C, strain dcc1, active compounds read low 0.987 | locus YCL029C, strain bik1, active compounds read low 1 | locus YCL061C, strain MRC1, active compounds read low 0.989 | locus YCL069W, strain vba3, active compounds read low 0.979 | locus YCR088W, strain abp1, active compounds read low 0.996 | locus YDL005C, strain med2, active compounds read low 0.972 | locus YDL035C, strain GPR1, active compounds read low 1.02 | locus YDL040C, strain nat1, active compounds read low 0.981 | locus YDL074C, strain BRE1, active compounds read low 1.03 | locus YDL101C, strain DUN1, active compounds read low 1.01 | locus YDL134C, strain PPH21, active compounds read low 1.01 | locus YDL185W, strain tfp1, active compounds read low 0.99 | locus YDL192W, strain arf1, active compounds read low 0.994 | locus YDR001C, strain nth1, active compounds read low 0.984 | locus YDR069C, strain doa4, active compounds read low 0.976 | locus YDR101C, strain arx1, active compounds read low 0.996 | locus YDR137W, strain rgp1, active compounds read low 1 | locus YDR159W, strain sac3, active compounds read low 1 | locus YDR162C, strain NBP2, active compounds read low 1.01 | locus YDR195W, strain ref2 0.91 | locus YDR297W, strain sur2, active compounds read low 0.993 | locus YDR318W, strain mcm21, active compounds read low 0.999 | locus YDR334W, strain swr1, active compounds read low 0.989 | locus YDR335W, strain msn5, active compounds read low 0.98 | locus YDR388W, active compounds read low 0.997 | locus YDR392W, strain spt3, active compounds read low 1.02 | locus YDR502C, strain sam2, active compounds read low 1.01 | locus YEL003W, strain gim4, active compounds read low 0.982 | locus YEL037C, strain rad23, active compounds read low 0.992 | locus YEL061C, strain CIN8 (second series), active compounds read low 0.986 | locus YEL061C, strain CIN8, active compounds read low 1.01 | locus YER015W, strain faa2, active compounds read low 0.99 | locus YER016W, strain bim1, active compounds read low 1.01 | locus YER110C, active compounds read low 1.01 | locus YER111C, strain swi4, active compounds read low 0.959 | locus YER155C, strain BEM2 (second series), active compounds read low 0.978 | locus YER155C, strain BEM2, active compounds read low 1.01 | locus YER167W, strain BCK2, active compounds read low 0.996 | locus YFR010W, strain ubp6, active compounds read low 0.983 | locus YGL078C, strain dbp3, active compounds read low 0.992 | locus YGL086W, strain mad1, active compounds read low 1 | locus YGL167C, strain pmr1, active compounds read low 0.987 | locus YGL173C, strain kem1, active compounds read low 0.971 | locus YGL227W, strain vid30, active compounds read low 0.983 | locus YGL240W, strain doc1, active compounds read low 0.951 | locus YGL248W, strain PDE1, active compounds read low 1.02 | locus YGL253W, strain hxk2, active compounds read low 0.989 | locus YGR078C, strain PAC10, active compounds read low 1.03 | locus YGR135W, strain pre9, active compounds read low 0.99 | locus YGR229C, strain SMI1, active compounds read low 1.02 | locus YGR252W, strain gcn5, active compounds read low 0.962 | locus YHR013C, strain ard1, active compounds read low 0.979 | locus YHR027C, strain rpn1, active compounds read low 0.994 | locus YHR030C, strain SLT2, active compounds read low 1.01 and 0.98 | locus YHR079C, strain IRE1 (second series), active compounds read low 0.989 | locus YHR079C, strain IRE1, active compounds read low 0.997 | locus YHR094C, strain hxt1, active compounds read low 0.987 | locus YHR129C, strain ARP1, active compounds read low 1.01 | locus YHR142W, strain chs7, active compounds read low 0.974 | locus YHR200W, strain rpn10, active compounds read low 0.993 | locus YIL066C, strain RNR3, active compounds read low 1.02 | locus YIL073C, strain SPO22, active compounds read low 0.973 | locus YIL125W, strain kgd1, active compounds read low 0.997 | locus YIR030C, strain dcg1, active compounds read low 1 | locus YJL092W, strain hpr5, active compounds read low 0.984 | locus YJL095W, strain BCK1 (second series), active compounds read low 0.972 | locus YJL095W, strain BCK1, active compounds read low 1.03 and 0.98 | locus YJL115W, strain asf1, active compounds read low 0.97 | locus YJL129C, strain trk1, active compounds read low 0.966 | locus YJL134W, strain LCB3, active compounds read low 1 | locus YJL154C, strain vps35, active compounds read low 0.981 | locus YJL164C, strain tpk1, active compounds read low 0.996 | locus YJL166W, strain qcr8, active compounds read low 0.973 | locus YJL168C, strain set2, active compounds read low 0.995 | locus YJL187C, strain SWE1 (second series), active compounds read low 1.03 | locus YJL187C, strain SWE1, active compounds read low 0.983 | locus YJR043C, strain POL32, active compounds read low 1.01
